The text below walks through data of article PMC6212833.

In general, % Inhibition refers to the relative decrease from the control value, in per cent.

About 15 (0.8%) of roughly 2,000 compounds showed an effect of 50% or more. Shown is part of a subset that was picked to be rich in strong results. *1 amine or outer side, *2 acyl side, *3 side chain or, on linkers, in order; H or OH if unused. Where a SMILES comes first, the peptide text is derived from it. Bridges are numbered along the chain shown (N, C = ends). X1 = O=C(CCC[*:2])[*:1]

In this assay the test system is Balamuthia mandrillaris (ATCC PRA-291) trophozoites, axenic culture. The experiment in a line: primary screen, percent inhibition; higher = more effect of the substance.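 Further: 0% = vehicle wells and 100% = lysate wells.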 The settings on record: 20 µM. The procedure: Screening of a clinically approved library of compounds, compiled by the Small Molecule Discovery Center (SMDC) at the UCSF, was completed at 20 µM in 0.2% DMSO. All 2,177 drugs in the library were stored as 10 mM stocks dissolved in 100% DMSO (Sigma-Aldrich) at −20°C. B. mandrillaris amoebae were resuspended in axenic medium and distributed into opaque 384-well plates (Corning) at a density of 3,000 amoebae per well using a BioMek NX liquid handler. Negative-control wells were treated with vehicle only (0.2% DMSO in axenic medium), and positive-control wells simulating total destruction of amoebae were seeded with amoeba lysate generated by 3 consecutive freeze-thaw cycles. Following 72 h of incubation, 30 µl of CellTiter Glo reagent (CTG; Promega) was added to each well. The luminescence was measured with a Promega GloMax-Multi+ plate reader at 2, 4, and 8 h after CTG addition. […] The B-score, representing a plate-based statistical approach for correcting row, column, and edge effects, was also calculated for each compound in the library (75).
For the compound `OCCN1CCN(CCCN2c3ccccc3Sc3ccc(Cl)cc32)CC1`, the “% Inhibition” value came to 33.5%.
As for `COc1ccc(-n2nc(CCC(=O)N(C)O)cc2-c2ccc(Cl)cc2)cc1`, the “% Inhibition” value is 16%.
For `CC1(C)C(C=C(Cl)Cl)C1C(=O)OCc1cccc(Oc2ccccc2)c1` (stereo not shown), the “% Inhibition” value was determined as 13.4%.
As to `C[N+]1(C)[C@@H]2C[C@@H](OC(=O)C(O)(c3cccs3)c3cccs3)C[C@H]1[C@@H]1O[C@@H]12`, the “% Inhibition” value is recorded as 11.2%.
In the case of `CCN(CC)CCOC(=O)C(Cc1cccc2ccccc12)CC1CCCO1` (stereo not shown), the “% Inhibition” value is 24.5%.
In the case of `C=Cc1c(C)c2cc3[nH]c(cc4nc(cc5nc(cc1[nH]2)C(C)=C5CCC(=O)O)C(CCC(=O)O)=C4C)c(C)c3C=C`, the “% Inhibition” value is 5.79%.
For `NC[C@H]1O[C@H](O[C@H]2[C@H](O)[C@@H](O[C@H]3O[C@H](CO)[C@@H](O)[C@H](N)[C@H]3O)[C@H](N)C[C@@H]2N)[C@H](O)[C@@H](O)[C@@H]1O`, the “% Inhibition” value was 16%.
`C[C@@H]1[C@H](O)[C@@H](C)/C=C/C=C/C=C/C=C/C=C/C=C/C=C/[C@H](O[C@@H]2O[C@H](C)[C@@H](O)[C@H](N)[C@@H]2O)C[C@@H]2O[C@](O)(C[C@@H](O)C[C@@H](O)[C@H](O)CC[C@@H](O)C[C@@H](O)CC(=O)O[C@H]1C)C[C@H](O)[C@H]2C(=O)O`: the “% Inhibition” value is 25.1%.
Take `C=CC1=C(C(=O)O)N2C(=O)[C@@H](NC(=O)/C(=N\OCC(=O)O)c3csc(N)n3)[C@H]2SC1`: the “% Inhibition” value is on record as 6.01%.
The figure for `Cc1cnc(C(=O)O)c[n+]1[O-]` is 0.14%; for `C/C=C(/C)C(=O)O[C@@H]1[C@H](OC(C)=O)[C@@]2(CO)C(CC1(C)C)C1=CCC3[C@@]4(C)CC[C@H](O[C@@H]5O[C@H](C(=O)O)[C@@H](O[C@@H]6O[C@H](CO)[C@@H](O)[C@H](O)[C@H]6O)[C@H](O)[C@H]5O[C@@H]5O[C@H](CO)[C@@H](O)[C@H](O)[C@H]5O)[C@](C)(CO)C4CC[C@@]3(C)[C@]1(C)C[C@H]2O` (stereo partly shown) it is 3.82%.
On to `O=C(O)c1ccccc1-c1c2cc(I)c(=O)c(I)c-2oc2c(I)c(O)c(I)cc12`, for which the “% Inhibition” value is on record as 66.4%.
For the compound `CCC(=O)NCC[C@@H]1CCc2ccc3c(c21)CCO3`, the “% Inhibition” value is reported as 16.9%.
Turning to `C/C(=C\C(=O)OCCCCCCCCC(=O)O)C[C@@H]1OC[C@H](C[C@@H]2O[C@H]2[C@@H](C)[C@H](C)O)[C@@H](O)[C@H]1O`, the “% Inhibition” value is listed as 26.3%.
With `O=S(=O)(O)CCSSCCS(=O)(=O)O`, the “% Inhibition” value turned out to be 37.4%.
For `CCCCC[C@H](O)/C=C/[C@H]1[C@H](O)CC(=O)[C@@H]1CCCCCCC(=O)O` [285959-L6] the value was -5.58%; for `Cc1cc(-c2ccc(/N=N/c3ccc4c(S(=O)(=O)O)cc(S(=O)(=O)O)c(N)c4c3O)c(C)c2)ccc1/N=N/c1ccc2c(S(=O)(=O)O)cc(S(=O)(=O)O)c(N)c2c1O`, 73.9%; for `CO/N=C(\C(=O)N[C@@H]1C(=O)N2C(C(=O)O)=C(CSc3nc(=O)c(=O)[nH]n3C)CS[C@@H]12)c1csc(N)n1`, 13.4%.
In the case of `CN(C)C(=O)Oc1cc(OC(=O)N(C)C)cc(C(O)CNC(C)(C)C)c1` (stereo not drawn) [255708-L4], the “% Inhibition” value is listed as 12%.
In the case of `O=C1NCCN1CCN1CCC(c2cn(-c3ccc(F)cc3)c3ccc(Cl)cc23)CC1`, the “% Inhibition” value was 23.8%.
The figure for `CCN(CC)C(C)CN1c2ccccc2Sc2ccccc21` (stereo not shown) is 8.27%.
In the case of `CC[C@H]1OC(=O)[C@H](C)[C@@H](O[C@H]2C[C@@](C)(OC)[C@@H](O)[C@H](C)O2)[C@H](C)[C@@H](O[C@@H]2O[C@H](C)C[C@H](N(C)C)[C@H]2O)[C@](C)(OC)C[C@@H](C)C(=O)[C@H](C)[C@@H](O)[C@]1(C)O`, the “% Inhibition” value worked out at 8.87%.
With `Clc1ccccc1CN1CCc2sccc2C1`, the “% Inhibition” value amounted to 30.2%.
With `c1ccc(-c2ccc(C(c3ccccc3)n3ccnc3)cc2)cc1` (stereo not shown), the “% Inhibition” value is reported as 2.05%.
As to `C1N2CN3CN1CN(C2)C3`, the “% Inhibition” value was 25.9%.
For the compound `CC[C@H]1OC(=O)[C@H](C)[C@@H](O[C@H]2C[C@@](C)(OC)[C@@H](O)[C@H](C)O2)[C@H](C)[C@@H](O[C@@H]2O[C@H](C)C[C@H](N(C)C)[C@H]2O)[C@](C)(O)C[C@@H](C)C(=O)[C@H](C)[C@@H](O)[C@]1(C)O` [129937-L7], the “% Inhibition” value is listed as 19.9%.
For `COCCCOc1cc(C[C@@H](C[C@H](N)[C@@H](O)C[C@H](C(=O)NCC(C)(C)C(N)=O)C(C)C)C(C)C)ccc1OC`, the “% Inhibition” value came out at -4.92%.
`S=P(N1CC1)(N1CC1)N1CC1`: the “% Inhibition” value is 27.8%.
As to `COc1ccc2c(c1)N(C[C@H](C)CN(C)C)c1ccccc1S2`, the “% Inhibition” value is given as 2.52%.
On to `O=c1c2ccccc2[se]n1-c1ccccc1`, for which the “% Inhibition” value worked out at 19.3%.
`Cc1cccc(C)c1NC(=O)C1CCCCN1C` (stereo not shown): the “% Inhibition” value worked out at 13.3%.
For the compound `CCC1(CC)C(=O)C=CNC1=O`, the “% Inhibition” value is on record as 27.7%.
As to `CNCCCC12CCC(c3ccccc31)c1ccccc12`, the “% Inhibition” value amounted to 15.2%.
For `CC(=O)[C@H]1CC[C@H]2[C@@H]3CC=C4C[C@@H](OC(=O)CCC(=O)O)CC[C@]4(C)[C@H]3CC[C@]12C` the value was -6.88%; for `CN1CCc2c(c3ccccc3n2Cc2ccccc2)C1`, 34.1%.
In the case of `C=CCN1CC[C@]23c4c5ccc(O)c4OC2C(=O)CC[C@@]3(O)[C@H]1C5` (stereo partly shown), the “% Inhibition” value is on record as 29.3%.
Take `Cc1ccc(-c2cc(C(F)(F)F)nn2-c2ccc(S(N)(=O)=O)cc2)cc1`: the “% Inhibition” value was 20.5%.
For `C[C@H]1[C@H](OC(=O)CCC(=O)O)O[C@@H]2O[C@@]3(C)CC[C@H]4[C@H](C)CC[C@@H]1[C@@]24OO3` the value was 56.1%; for `C[C@H]1[C@@H](OC(=O)CCC(=O)O)O[C@@H]2O[C@]3(C)CC[C@H]4[C@H](C)CC[C@@H]1[C@@]24OO3`, 52.3%; for `CC(=O)OCC(=O)[C@@]1(O)CCC2C3CCC4=CC(=O)C=C[C@]4(C)[C@@]3(F)[C@@H](O)C[C@@]21C` (stereo partly shown), 15.9%.
The figure for `CC(=O)[C@@]1(O)CC[C@H]2[C@@H]3C[C@H](C)C4=CC(=O)C=C[C@]4(C)[C@@]3(F)[C@@H](O)C[C@@]21C` is 10.1%; for `C[C@@H]1CC[C@H]2[C@@H](C)C(O)O[C@@H]3O[C@@]4(C)CC[C@@H]1[C@]32OO4` (stereo partly shown) it is 56.5%.
For `C[C@@H]1O[C@@H](O[C@H]2C[C@@H](O)[C@]3(CO)[C@H]4[C@H](O)C[C@]5(C)[C@@H](C6=CC(=O)OC6)CC[C@]5(O)[C@@H]4CC[C@]3(O)C2)[C@H](O)[C@H](O)[C@H]1O` the value was 10.8%; for `C[C@@H]1CC[C@H]2[C@@H](C)C(=O)O[C@@H]3O[C@@]4(C)CC[C@@H]1[C@]32OO4`, 54.5%; for `CO/N=C(/C(=O)NC1C(=O)N2C(C(=O)O)=C(COC(N)=O)CSC12)c1ccco1` (stereo not shown), 41.1%.
`CC(CC(C(N)=O)(c1ccccc1)c1ccccc1)N(C)C` (stereo not shown): the “% Inhibition” value is 14.2%.
In the case of `OC(CNCC(O)C1CCc2cc(F)ccc2O1)C1CCc2cc(F)ccc2O1` (stereo not shown), the “% Inhibition” value was 6.6%.
Regarding `CO/N=C(\C(=O)NC1C(=O)N2C(C(=O)OCOC(=O)C(C)(C)C)=C(/C=C\c3scnc3C)CSC12)c1csc(N)n1` (stereo not shown), the “% Inhibition” value came to -4.68%.
Take `CC(CCc1ccc(O)cc1)NCC(O)c1ccc(O)cc1` (stereo not shown): the “% Inhibition” value turned out to be -1.52%.
In the case of `Nc1c(Br)cc(Br)cc1CNC1CCC(O)CC1` (stereo not shown), the “% Inhibition” value was 20.4%.
In the case of `Cc1nnc2n1-c1ccc(Cl)cc1C(c1ccccc1)=NC2`, the “% Inhibition” value was -8.66%.
The figure for `Cc1cc2c(cc1S(N)(=O)=O)S(=O)(=O)CCC2` is 25.8%; for `CC1=C(CC(=O)O)c2cc(F)ccc2/C1=C\c1ccc(S(C)(=O)=O)cc1` it is 12.2%; for `O=c1[nH]c(=O)n([C@H]2C[C@H](O)[C@@H](CO)O2)cc1F` it is 4.91%.
Consider `Nc1ccc(S(=O)(=O)O)cc1`, for which the “% Inhibition” value is 31.3%.
On to `CC[C@@]1(O)C(=O)OCc2c1cc1n(c2=O)Cc2cc3c([N+](=O)[O-])cccc3nc2-1`, for which the “% Inhibition” value is reported as -33%.
On to `Cc1cc(N)c2ccccc2[n+]1CCCCCCCCCC[n+]1c(C)cc(N)c2ccccc21`, for which the “% Inhibition” value was found to be 69%.
For `C[C@]12C=CC(=O)C=C1CCC1C2[C@@H](O)C[C@@]2(C)C1CC[C@]2(O)C(=O)COP(=O)(O)O` (stereo partly shown) the value was 5.73%; for `CC[C@]1(O)C[C@H]2CN(CCc3c([nH]c4ccccc34)[C@@](C(=O)OC)(c3cc4c(cc3OC)N(C=O)[C@H]3[C@@](O)(C(=O)OC)[C@H](OC(C)=O)[C@]5(CC)C=CCN6CC[C@]43[C@@H]65)C2)C1`, 9.62%; for `CC(=O)OCC(COC(C)=O)OC(C)=O`, -1.82%.
As for `CCC(=O)OCC(=O)C1(OC(=O)CC)C(C)CC2C3CCC4=CC(=O)C=CC4(C)C3(Cl)C(O)CC21C` (stereo not shown), the “% Inhibition” value is 22.7%.
For `CCCCc1oc2ccccc2c1C(=O)c1cc(I)c(OCCN(CC)CC)c(I)c1` the value was 14.9%; for `CC[C@H](C)[C@@H]1NC(=O)[C@H](Cc2ccc(OC)cc2)NC(=O)CCCSC[C@@H](C(=O)N2CCC[C@H]2C(=O)N[C@@H](CC(C)C)C(=O)NCC(N)=O)NC(=O)[C@H](CC(N)=O)NC(=O)[C@H](CCC(N)=O)NC1=O` (Y(Me)IQNCPLG-NH2; linker N-5 via X1), 9.07%; for `Cc1ccccc1C(OCCN(C)C)c1ccccc1` (stereo not shown), -5.39%.
As to `CCCCCCCCCCCCCCCC[N+](C)(C)C`, the “% Inhibition” value is recorded as 56.1%.
For `CCC(COC(=O)c1cc(OC)c(OC)c(OC)c1)(c1ccccc1)N(C)C` (stereo not shown) the value was 17.5%.
Turning to `CN(C)CCC[C@@]1(c2ccc(F)cc2)OCc2cc(C#N)ccc21` [131042-L5], the “% Inhibition” value amounted to 29.1%.
Consider `OC[C@H]1O[C@H](O[C@H]2[C@H](O)[C@@H](O)[C@H](O)O[C@@H]2CO)[C@H](O)[C@@H](O)[C@@H]1O`, for which the “% Inhibition” value is given as 17.5%.
Consider `CC[C@@H]1OC(OC(c2c[nH]cn2)C(NC(=O)c2nc(C(CC(N)=O)NCC(N)C(N)=O)nc(N)c2C)C(=O)NC(C)C(O)C(C)C(=O)NC(C(=O)NCCc2nc(-c3nc(C(=O)NCCCCN=C(N)N)cs3)cs2)C(C)O)[C@@H](O[C@H]2O[C@H](CO)[C@@H](O)[C@H](OC(N)=O)[C@@H]2O)[C@@H](C)[C@@H]1C` (stereo partly shown), for which the “% Inhibition” value is -5.83%.
Turning to `CCCCCCCCCCOc1cc2c(O)c(C(=O)OCC)cnc2cc1OCC`, the “% Inhibition” value came out at -12.8%.
`COc1ccc2cc3[n+](cc2c1OC)CCc1cc2c(cc1-3)OCO2`: the “% Inhibition” value amounted to 29.8%.
As for `C[N+]1(C)C2CC(OC(=O)[C@@H](CO)c3ccccc3)CC1C1OC12` (stereo partly shown), the “% Inhibition” value is recorded as 15.9%.
As for `COCc1c(C(C)C)nc(C(C)C)c(/C=C/[C@@H](O)C[C@@H](O)CC(=O)O)c1-c1ccc(F)cc1`, the “% Inhibition” value is listed as 66.1%.
`CC(C)c1nc(N(C)S(C)(=O)=O)nc(-c2ccc(F)cc2)c1/C=C/[C@@H](O)C[C@@H](O)CC(=O)O`: the “% Inhibition” value came to 35.4%.
For `C[C@]12CCC3c4ccc(O)cc4CCC3C1CCC2=O` (stereo partly shown) the value was -7.91%; for `C#C[C@]1(OC(C)=O)CCC2C3CCC4=C/C(=N/O)CCC4C3CC[C@@]21CC` (stereo partly shown), 19.6%.
